Results taken from PubChem BioAssay.
For some assays here: Measured potencies and affinities stand elsewhere. Active and inactive are the calls of the source.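 Rule for the calls, unless noted: active = dose-response curve with midpoint inside the tested range, moderate steepness, significant amplitude and little compound fluorescence or bead-attachment interference; inactive = the rest.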

What follows are compounds tested against Ras-related C3 botulinum toxin substrate 1 (Homo sapiens) (UniProt P63000) (assay: wildtype Rac1 GTP binding inhibitors, dose response, biochemical, multiplex bead flow cytometry (AID 1340;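 active = dose curve with midpoint inside tested range, moderate steepness, plateau gap beyond fit error, low compound glow and bead-link interference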)). Details: GST-Rac1 beads, Bodipy-FL-GTP binding; at 100 µM (top of the series) unless noted.
With `CCCN(N=Nc1cccc([N+](=O)[O-])c1)c1cccc([N+](=O)[O-])c1` the GTP binding signal, raw median fluorescence (lower = inhibition) (MCF (arbitrary fluorescence units)) was 170.
In the case of `S=C(NCCc1ccccc1)NC1CC1`, the GTP binding signal, raw median fluorescence (lower = inhibition) (MCF (arbitrary fluorescence units)) is reported as 253.
With `Cc1nn2c(-c3cccc(NC(=O)c4ccco4)c3)nnc2c2ccccc12` the GTP binding signal, raw median fluorescence (lower = inhibition) (MCF (arbitrary fluorescence units)) was 136.
In the case of `Cc1cc(C(=O)NC(=S)Nc2cccc(C(=O)O)c2C)ccc1[N+](=O)[O-]`, the GTP binding signal, raw median fluorescence (lower = inhibition) (MCF (arbitrary fluorescence units)) is reported as 272.
Work on `O=C(O)c1cccc(NCc2ccccc2)c1` yielded a GTP binding signal, raw median fluorescence (lower = inhibition) (MCF (arbitrary fluorescence units)) of 38.8.
In the case of `COc1ccc(N=C2S/C(=C\c3ccc(N4CCOCC4)o3)C(=O)N2CCc2c[nH]c3ccccc23)cc1`, the GTP binding signal, raw median fluorescence (lower = inhibition) (MCF (arbitrary fluorescence units)) is reported as 210.
`C/C(=N\NC(=O)CC1N=C(Cc2ccccc2)NNC1=O)c1ccc(Cl)cc1Cl` (stereo not given) gave a GTP binding signal, raw median fluorescence (lower = inhibition) (MCF (arbitrary fluorescence units)) of 175.
With `Nc1[nH]n2c(=O)c3c(nc2c1N=Nc1ccc(Cl)cc1)CCCC3` the GTP binding signal, raw median fluorescence (lower = inhibition) (MCF (arbitrary fluorescence units)) was 188.
Work on `Cc1cc2nc3c(=O)[nH]c(=O)[nH]c3nc2c([N+](=O)[O-])c1N` yielded a GTP binding signal, raw median fluorescence (lower = inhibition) (MCF (arbitrary fluorescence units)) of 192.
`COC(=O)c1ccc(COc2ccccc2/C=N/Nc2cccc(C(=O)O)c2)cc1` gave a GTP binding signal, raw median fluorescence (lower = inhibition) (MCF (arbitrary fluorescence units)) of 274.
For `Cc1ccc(CNCc2c(C)[nH]c(C)c2C(=O)O)cc1`, the GTP binding signal, raw median fluorescence (lower = inhibition) (MCF (arbitrary fluorescence units)) was 34.6.
`COCCNc1nnnc2c1sc1nc(N3CCOCC3)c3c(c12)CCCC3` gave a GTP binding signal, raw median fluorescence (lower = inhibition) (MCF (arbitrary fluorescence units)) of 137.
For `CC(C)Nc1nnc(SCC(=O)Nc2ccc3c(c2)C(=O)c2ccccc2C3=O)s1`, the GTP binding signal, raw median fluorescence (lower = inhibition) (MCF (arbitrary fluorescence units)) was 0.
`O=C(Cn1cnc2cc([N+](=O)[O-])ccc2c1=O)NCCc1ccc(Cl)cc1` was tested, and the GTP binding signal, raw median fluorescence (lower = inhibition) (MCF (arbitrary fluorescence units)) was 244.
Compound `CCOc1cc(/C=C2/NC(=O)NC2=O)cc([N+](=O)[O-])c1O` has a GTP binding signal, raw median fluorescence (lower = inhibition) (MCF (arbitrary fluorescence units)) of 146.
In the case of `Cc1ccc(N=Nc2c(N)[nH]n3c(=O)cc(-c4ccccc4)nc23)cc1`, the GTP binding signal, raw median fluorescence (lower = inhibition) (MCF (arbitrary fluorescence units)) is reported as 118.
With `C=CCN1C(=O)/C(=C/c2ccc(N(C)C)cc2)S/C1=N\c1nnc(CC)s1` the GTP binding signal, raw median fluorescence (lower = inhibition) (MCF (arbitrary fluorescence units)) was 231.
`O=[N+]([O-])c1cc(Cc2ccccc2)cc(C=Nc2ccc(N3CCOCC3)cc2)c1O` gave a GTP binding signal, raw median fluorescence (lower = inhibition) (MCF (arbitrary fluorescence units)) of 0.
Compound `COc1ccc(CNC(=O)C2CC(=O)N(c3ccc(OCC(=O)N4C(C)CCCC4C)cc3)C2)cc1` (stereo not given) has a GTP binding signal, raw median fluorescence (lower = inhibition) (MCF (arbitrary fluorescence units)) of 183.
`O=C(O)c1cccnc1SCc1ccc([N+](=O)[O-])cc1` gave a GTP binding signal, raw median fluorescence (lower = inhibition) (MCF (arbitrary fluorescence units)) of 45.6.
Compound `O=C(Nc1ccccc1F)c1ccccc1-c1ccccc1` has a GTP binding signal, raw median fluorescence (lower = inhibition) (MCF (arbitrary fluorescence units)) of 203.
`Cc1nn2c(N)csc2nc1=O` was tested, and the GTP binding signal, raw median fluorescence (lower = inhibition) (MCF (arbitrary fluorescence units)) was 94.3.
For `O=[N+]([O-])c1ccc(/C=C/C2=NN(c3ccccc3)C(c3ccco3)C2)cc1` (stereo not given), the GTP binding signal, raw median fluorescence (lower = inhibition) (MCF (arbitrary fluorescence units)) was 258.
Compound `COc1cc(/C=N/Nc2ncnc3sc4c(c23)CCC4)ccc1O` has a GTP binding signal, raw median fluorescence (lower = inhibition) (MCF (arbitrary fluorescence units)) of 126.
For `COc1ccc(/C=C2/N=C(SCC(=O)Nc3cc(C)on3)N(c3ccccc3)C2=O)cc1`, the GTP binding signal, raw median fluorescence (lower = inhibition) (MCF (arbitrary fluorescence units)) was 177.
Work on `Cn1nc([N+](=O)[O-])c(C(C#N)c2ccccn2)c(Cl)c1=O` (stereo not given) yielded a GTP binding signal, raw median fluorescence (lower = inhibition) (MCF (arbitrary fluorescence units)) of 201.
With `Cc1ccc(C(C)C)c(OCCn2cc(C(=O)O)c3ccccc32)c1` the GTP binding signal, raw median fluorescence (lower = inhibition) (MCF (arbitrary fluorescence units)) was 44.5.
`COc1cc(N2CCCC2)c(OC)cc1/C=C(/C#N)c1cccc(Br)c1` was tested, and the GTP binding signal, raw median fluorescence (lower = inhibition) (MCF (arbitrary fluorescence units)) was 228.
Work on `COc1cc(CCNc2ccc3nnc(-c4ccccc4)n3n2)cc(OC)c1OC` yielded a GTP binding signal, raw median fluorescence (lower = inhibition) (MCF (arbitrary fluorescence units)) of 123.
With `Oc1ccc(C2=Nn3c(nnc3-c3ccco3)SC2)cc1O` the GTP binding signal, raw median fluorescence (lower = inhibition) (MCF (arbitrary fluorescence units)) was 0.
For `Nc1[nH]c(=S)nc2nc(-c3ccccc3)c(-c3ccccc3)nc12`, the GTP binding signal, raw median fluorescence (lower = inhibition) (MCF (arbitrary fluorescence units)) was 198.
`COc1ccc(CNc2ccccc2C(=O)O)cc1` was tested, and the GTP binding signal, raw median fluorescence (lower = inhibition) (MCF (arbitrary fluorescence units)) was 44.1.
For `CCOc1ccc(-n2nc3c(=S)[nH]nc(C)c3c2C)cc1`, the GTP binding signal, raw median fluorescence (lower = inhibition) (MCF (arbitrary fluorescence units)) was 0.
Compound `CCOc1ccc2nc(SCc3ccc(CC(=O)O)cc3)c(C#N)cc2c1` has a GTP binding signal, raw median fluorescence (lower = inhibition) (MCF (arbitrary fluorescence units)) of 201.
`COc1ccccc1OCCn1cc(C(=O)O)c2c(C)cccc21` showed a GTP binding signal, raw median fluorescence (lower = inhibition) (MCF (arbitrary fluorescence units)) of 55.3.
In the case of `Cc1[nH]c2ccccc2c1C(=O)CNc1nccs1`, the GTP binding signal, raw median fluorescence (lower = inhibition) (MCF (arbitrary fluorescence units)) is reported as 0.
`CCOc1cc(/C=C2\SC(=O)N=C2N)ccc1O` gave a GTP binding signal, raw median fluorescence (lower = inhibition) (MCF (arbitrary fluorescence units)) of 174.
Work on `NC(=O)c1cc2nc(-c3ccco3)cc(C(F)(F)F)n2n1` yielded a GTP binding signal, raw median fluorescence (lower = inhibition) (MCF (arbitrary fluorescence units)) of 91.8.
Work on `O=C(C1CCCO1)N1CCN(C(=S)Nc2ccccc2C(F)(F)F)CC1` (stereo not given) yielded a GTP binding signal, raw median fluorescence (lower = inhibition) (MCF (arbitrary fluorescence units)) of 208.
`CCCCNc1nc(=S)[nH]c2cc(OC)c(OC)cc12` gave a GTP binding signal, raw median fluorescence (lower = inhibition) (MCF (arbitrary fluorescence units)) of 110.

Each compound was assayed against GTPase HRas (Homo sapiens) (UniProt P01112) (assay: activated Ras mutant GTP binding inhibitors, dose response, biochemical, multiplex bead flow cytometry (AID 1341;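 note: GST-tagged constitutively activated Ras mutant immobilized on beads and multiplexed with other GTPases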)). Details: bead-based flow cytometry, Bodipy-FL-GTP binding; series mostly up to 100 µM; GTP binding signal, % of control: at the top concentration.
For `CCCN(N=Nc1cccc([N+](=O)[O-])c1)c1cccc([N+](=O)[O-])c1`, the “GTP binding signal, % of control” value was 172% (inactive).
In the case of `S=C(NCCc1ccccc1)NC1CC1`, the “GTP binding signal, % of control” value is reported as 136% (inactive).
With `Cc1nn2c(-c3cccc(NC(=O)c4ccco4)c3)nnc2c2ccccc12` the “GTP binding signal, % of control” value was 76.6% [at 33.3 µM] (inactive).
For `Cc1cc(C(=O)NC(=S)Nc2cccc(C(=O)O)c2C)ccc1[N+](=O)[O-]`, the “GTP binding signal, % of control” value was 142% (inactive).
In the case of `O=C(O)c1cccc(NCc2ccccc2)c1`, the “GTP binding signal, % of control” value is reported as 108% (inactive).
For `COc1ccc(N=C2S/C(=C\c3ccc(N4CCOCC4)o3)C(=O)N2CCc2c[nH]c3ccccc23)cc1`, the “GTP binding signal, % of control” value was 239% (inactive).
For `C/C(=N\NC(=O)CC1N=C(Cc2ccccc2)NNC1=O)c1ccc(Cl)cc1Cl` (stereo not given), the “GTP binding signal, % of control” value was 174% (inactive).
For `Nc1[nH]n2c(=O)c3c(nc2c1N=Nc1ccc(Cl)cc1)CCCC3`, the “GTP binding signal, % of control” value was 55.7% (inactive).
For `Cc1cc2nc3c(=O)[nH]c(=O)[nH]c3nc2c([N+](=O)[O-])c1N`, the “GTP binding signal, % of control” value was 129% (inactive).
In the case of `COC(=O)c1ccc(COc2ccccc2/C=N/Nc2cccc(C(=O)O)c2)cc1`, the “GTP binding signal, % of control” value is reported as 132% (inactive).
`Cc1ccc(CNCc2c(C)[nH]c(C)c2C(=O)O)cc1` was tested, and the “GTP binding signal, % of control” value was 112% (inactive).
In the case of `COCCNc1nnnc2c1sc1nc(N3CCOCC3)c3c(c12)CCCC3`, the “GTP binding signal, % of control” value is reported as 93.3% (inactive).
For `CC(C)Nc1nnc(SCC(=O)Nc2ccc3c(c2)C(=O)c2ccccc2C3=O)s1`, the “GTP binding signal, % of control” value was 76.2% (inactive).
For `O=C(Cn1cnc2cc([N+](=O)[O-])ccc2c1=O)NCCc1ccc(Cl)cc1`, the “GTP binding signal, % of control” value was 130% (inactive).
With `CCOc1cc(/C=C2/NC(=O)NC2=O)cc([N+](=O)[O-])c1O` the “GTP binding signal, % of control” value was 122% (inactive).
In the case of `Cc1ccc(N=Nc2c(N)[nH]n3c(=O)cc(-c4ccccc4)nc23)cc1`, the “GTP binding signal, % of control” value is reported as 150% (inactive).
`C=CCN1C(=O)/C(=C/c2ccc(N(C)C)cc2)S/C1=N\c1nnc(CC)s1` was tested, and the “GTP binding signal, % of control” value was 113% (inactive).
In the case of `O=[N+]([O-])c1cc(Cc2ccccc2)cc(C=Nc2ccc(N3CCOCC3)cc2)c1O`, the “GTP binding signal, % of control” value is reported as 78.1% (inactive).
With `COc1ccc(CNC(=O)C2CC(=O)N(c3ccc(OCC(=O)N4C(C)CCCC4C)cc3)C2)cc1` (stereo not given) the “GTP binding signal, % of control” value was 205% (inactive).
With `O=C(O)c1cccnc1SCc1ccc([N+](=O)[O-])cc1` the “GTP binding signal, % of control” value was 114% (inactive).
With `O=C(Nc1ccccc1F)c1ccccc1-c1ccccc1` the “GTP binding signal, % of control” value was 85.5% (inactive).
With `Cc1nn2c(N)csc2nc1=O` the “GTP binding signal, % of control” value was 72.4% (inactive).
For `O=[N+]([O-])c1ccc(/C=C/C2=NN(c3ccccc3)C(c3ccco3)C2)cc1` (stereo not given), the “GTP binding signal, % of control” value was 140% (inactive).
`COc1cc(/C=N/Nc2ncnc3sc4c(c23)CCC4)ccc1O` was tested, and the “GTP binding signal, % of control” value was 76.5% (inactive).
In the case of `COc1ccc(/C=C2/N=C(SCC(=O)Nc3cc(C)on3)N(c3ccccc3)C2=O)cc1`, the “GTP binding signal, % of control” value is reported as 74.6% (inactive).
With `Cn1nc([N+](=O)[O-])c(C(C#N)c2ccccn2)c(Cl)c1=O` (stereo not given) the “GTP binding signal, % of control” value was 109% (inactive).
With `Cc1ccc(C(C)C)c(OCCn2cc(C(=O)O)c3ccccc32)c1` the “GTP binding signal, % of control” value was 107% (inactive).
For `COc1cc(N2CCCC2)c(OC)cc1/C=C(/C#N)c1cccc(Br)c1`, the “GTP binding signal, % of control” value was 133% (inactive).
`COc1cc(CCNc2ccc3nnc(-c4ccccc4)n3n2)cc(OC)c1OC` was tested, and the “GTP binding signal, % of control” value was 70.4% (inactive).
In the case of `Oc1ccc(C2=Nn3c(nnc3-c3ccco3)SC2)cc1O`, the “GTP binding signal, % of control” value is reported as 64.1% (inactive).
`Nc1[nH]c(=S)nc2nc(-c3ccccc3)c(-c3ccccc3)nc12` was tested, and the “GTP binding signal, % of control” value was 137% (inactive).
In the case of `COc1ccc(CNc2ccccc2C(=O)O)cc1`, the “GTP binding signal, % of control” value is reported as 111% (inactive).
In the case of `CCOc1ccc(-n2nc3c(=S)[nH]nc(C)c3c2C)cc1`, the “GTP binding signal, % of control” value is reported as 90.5% (inactive).
`CCOc1ccc2nc(SCc3ccc(CC(=O)O)cc3)c(C#N)cc2c1` was tested, and the “GTP binding signal, % of control” value was 139% (inactive).
`COc1ccccc1OCCn1cc(C(=O)O)c2c(C)cccc21` was tested, and the “GTP binding signal, % of control” value was 230% (inactive).
In the case of `Cc1[nH]c2ccccc2c1C(=O)CNc1nccs1`, the “GTP binding signal, % of control” value is reported as 84.9% (inactive).
In the case of `CCOc1cc(/C=C2\SC(=O)N=C2N)ccc1O`, the “GTP binding signal, % of control” value is reported as 110% (inactive).
For `NC(=O)c1cc2nc(-c3ccco3)cc(C(F)(F)F)n2n1`, the “GTP binding signal, % of control” value was 70.1% (inactive).
`O=C(C1CCCO1)N1CCN(C(=S)Nc2ccccc2C(F)(F)F)CC1` (stereo not given) was tested, and the “GTP binding signal, % of control” value was 91.3% (inactive).
`CCCCNc1nc(=S)[nH]c2cc(OC)c(OC)cc12` was tested, and the “GTP binding signal, % of control” value was 69.9% (inactive).
